# Source: PubChem BioAssay (NCATS)
# “And” between values parts separate entries of the source, which are not always exact repeats. Equal entries are not always repeated. Values without a mark were called inactive. Inconclusive results are not listed. Where a call stands in place of a potency, no number is given. The source made the active and inactive calls. Unless noted, the call rests on the fitted dose curve; in most records, active means well fitted curve in the direction sought with a large enough effect in the repeat runs; inconclusive means weak or mixed curves; inactive means no such curve, though single readings can be large; an effect the other way counts as inactive or inconclusive.
# What was measured:
# [1] = qHTS assay for small molecule agonists of the antioxidant response element (ARE) signaling pathway measured by Nrf2-dependant transcriptional activity (AID 720636); conditions: ARE-luc HepG2, Nrf2 luciferase reporter, 16 h; series mostly up to 92.4 µM; further: potency means the concentration at half of the fitted maximal effect
# Procedure, shortened: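 Nrf2-dependent transcription read as ONE-Glo luciferase signal from ARE-luc HepG2 reporter cells after 16 hr compound treatment at 37 C, 5% CO2, in assay medium with 1% dialyzed FBS.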
# [2] = qHTS assay for small molecule antagonists of the retinoid-related orphan receptor gamma (ROR-gamma) signaling pathway - cell viability counter screen (AID 720652); conditions: RORgamma reporter cell line viability counter screen; series mostly up to 92.2 µM;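 further: CHO reporter cells with doxycycline-induced ROR-gamma expression; compound exposure lasted 16 hr before ATP read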
# Procedure, shortened: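 ATP-based viability readout in the ROR-gamma reporter CHO cells after 16 hr compound exposure under doxycycline induction.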
# [3] = qHTS assay for small molecule agonists of the antioxidant response element (ARE) signaling pathway measured by Nrf2-dependant transcriptional activity - cell viability counter screen (AID 720653); conditions: ARE-bla HepG2 viability, CellTiter-Glo ATP luminescence, 16 h; hits give low values
# Procedure, shortened: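 Cytotoxicity counter screen: intracellular ATP quantified by CellTiter-Glo luminescence in the same ARE-bla HepG2 plates, after 16 h compound exposure and a 2 h beta-lactamase substrate step.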
# [4] = molecular target: Tyrosine-protein kinase Yes (Homo sapiens) (UniProt P07947); assay: qHTS for small molecule inhibitors of Yes1 kinase: Primary Screen (AID 686947; active means well fitted curve in the direction sought with a large enough effect; an effect the other way counts as inactive or inconclusive; further: nearly all actives have a fitted effect of over 60% in size); conditions: Yes1 kinase biochemical qHTS inhibition; series mostly up to 76.9 µM
# Procedure, shortened: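 In this qHTS format, inhibition is expressed relative to DMSO controls with enzyme (maximum) and without enzyme (minimum). The 60 min room-temperature reaction uses 0.1 mM ATP, with ADP detected by luminescence.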
# [5] = qHTS for small molecule inhibitors of Yes1 kinase: Counter Assay (AID 686950; active means well fitted curve in the direction sought with a large enough effect; an effect the other way counts as inactive or inconclusive;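 further: no kinase present so only ADP-Glo detection of a fixed ADP amount is tested; luminescence from ADP-Glo reporting ADP in a fixed ATP and ADP mixture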); conditions: series mostly up to 76.9 µM
# Procedure, shortened: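 ADP-Glo luminescence read after a 60 min room-temperature incubation of compound with an ATP/ADP mix (0.08 mM/0.02 mM) and no kinase, following a 20 min compound preincubation. Signal scaled between ATP+ADP (max) and 0.1 mM ATP-only (min) wells; Tris pH 7.5, Mg2+, DTT.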
# [6] = qHTS for compounds that reverse cellular toxicity of Amyloid beta (A-beta) peptide in yeast: LOPAC Validation Assay (AID 720559; active means well fitted curve in the direction sought with a large enough effect; an effect the other way counts as inactive or inconclusive); conditions: yeast expressing A-beta; series mostly up to 46.1 µM
# Procedure, shortened: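 Here, A-beta-toxic yeast grow with test compounds at 30 C for 48 hr before optical density at 600 nm is recorded; data are normalized against DMSO and the FeCl3-clioquinol control.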
# [7] = qHTS for Activators of Parkin Expression: LOPAC Validation Assay (NLuc Reporter) (AID 720572; active means well fitted curve in the direction sought with a large enough effect; an effect the other way counts as inactive or inconclusive); conditions: Parkin promoter NanoLuc reporter cells, luminescence, percent of positive control, DMSO as zero; series mostly up to 46.1 µM
# Procedure, shortened: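 Compound effects on Parkin promoter activity were measured as NanoLuc luminescence after 24 h at 37 C. The neuronal reporter line also carried FLuc, which was read first. LOPAC compounds were tested at 7 concentrations, with normalization to DMSO (0%) and positive control (100%).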
# [8] = molecular target: T1, Hexokinase-4 (Homo sapiens) + Glucokinase regulatory protein (Homo sapiens) (UniProt P35557+Q14397); assay: qHTS assay for inhibitors of recombinant human GCK-GKRP interaction: Diaphorase-coupled assay (AID 743205; active means well fitted curve in the direction sought with a large enough effect; an effect the other way counts as inactive or inconclusive); conditions: G6PDH/diaphorase resorufin fluorescence; series mostly up to 57.5 µM
# Procedure, shortened: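 Signal derives from resorufin generated by diaphorase, linked to GCK turnover of glucose (5 mM) and ATP (0.4 mM). Enzyme complex was added after a 20-minute compound preincubation and monitored for 30 minutes.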
# [9] = molecular target: T1, Hexokinase-4 (Homo sapiens) + Glucokinase regulatory protein (Homo sapiens); assay: qHTS assay for inhibitors of recombinant human GCK-GKRP interaction: ADP-Glo assay (AID 743206; active means well fitted curve in the direction sought with a large enough effect; an effect the other way counts as inactive or inconclusive); conditions: ADP-Glo luminescence, 60 min, 0% = vehicle-only wells with enzyme present; series mostly up to 76.9 µM
# Excerpt: Glucokinase (GCK) is a glucose sensor in hepatocytes and pancreatic beta-cells. Hepatic GCK is regulated by glucokinase regulatory protein (GKRP), which is predominantly localized to the liver. GKRP binds to GCK inhibiting its activity in the fasting state while in the presence of glucose the GKRP is displaced. There is an additional layer of regulation by fructose 1-phosphate and fructose 6-phosphate, which inhibit and enhance the GCK-GKRP interaction, respectively. GCK plays a role in glucose homeostasis and there is an interest in the development of strategies to activate GCK to lower blood glucose levels in type 2 diabetes. […]
# 2 uL of 15 nM GST-GCK and 15 nM FLAG-GKRP proteins with 2 uM S6P (columns 1-2, 4-48; Millipore, Billerica, MA) are dispensed into Greiner, white solid-bottom 1536-well assay plates; columns 3 receive buffer without GCK as a control for maximum inhibition. […] The amount of ADP is then quantified by the ADP-Glo Kit (Promega, Madison, WI). First, 2 uL of the first kit reagent is added, and the reaction is incubated for 45 minutes; then, 4 uL of the second kit reagent are added and the reaction is incubated for 30 minutes at which time the luminescence is read on a Viewlux plate reader (Perkin-Elmer, Waltham, MA). […]
# [10] = molecular target: T1, Hexokinase-4 (Homo sapiens) + Glucokinase regulatory protein (Homo sapiens); assay: qHTS assay for inhibitors of recombinant human GCK-GKRP interaction: HTRF assay (AID 743207; active means well fitted curve in the direction sought with a large enough effect; an effect the other way counts as inactive or inconclusive); conditions: recombinant GCK-GKRP HTRF binding, 60 min, with sorbitol-6-phosphate; series mostly up to 57.5 µM
# Procedure, shortened: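 Titration screening format: recombinant GST-GCK and FLAG-GKRP at 5 nM, S6P at 2 uM, labelled anti-tag antibodies, 60 min at RT, dual-wavelength HTRF readout.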
# T1 sequence (P35557 whole entry, looked up): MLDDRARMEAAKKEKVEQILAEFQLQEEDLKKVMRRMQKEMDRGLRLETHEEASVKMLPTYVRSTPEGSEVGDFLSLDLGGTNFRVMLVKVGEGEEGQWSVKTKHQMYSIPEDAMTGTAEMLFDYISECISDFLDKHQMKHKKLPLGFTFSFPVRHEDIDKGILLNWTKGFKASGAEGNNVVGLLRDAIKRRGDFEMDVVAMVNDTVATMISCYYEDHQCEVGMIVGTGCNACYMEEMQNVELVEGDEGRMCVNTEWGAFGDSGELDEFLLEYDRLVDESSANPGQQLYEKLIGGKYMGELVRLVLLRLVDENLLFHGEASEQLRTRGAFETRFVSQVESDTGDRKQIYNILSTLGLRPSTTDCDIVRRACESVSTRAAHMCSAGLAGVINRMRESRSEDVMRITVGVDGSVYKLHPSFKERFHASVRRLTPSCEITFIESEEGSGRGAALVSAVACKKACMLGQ
# T1 sequence (Q14397 whole entry, looked up): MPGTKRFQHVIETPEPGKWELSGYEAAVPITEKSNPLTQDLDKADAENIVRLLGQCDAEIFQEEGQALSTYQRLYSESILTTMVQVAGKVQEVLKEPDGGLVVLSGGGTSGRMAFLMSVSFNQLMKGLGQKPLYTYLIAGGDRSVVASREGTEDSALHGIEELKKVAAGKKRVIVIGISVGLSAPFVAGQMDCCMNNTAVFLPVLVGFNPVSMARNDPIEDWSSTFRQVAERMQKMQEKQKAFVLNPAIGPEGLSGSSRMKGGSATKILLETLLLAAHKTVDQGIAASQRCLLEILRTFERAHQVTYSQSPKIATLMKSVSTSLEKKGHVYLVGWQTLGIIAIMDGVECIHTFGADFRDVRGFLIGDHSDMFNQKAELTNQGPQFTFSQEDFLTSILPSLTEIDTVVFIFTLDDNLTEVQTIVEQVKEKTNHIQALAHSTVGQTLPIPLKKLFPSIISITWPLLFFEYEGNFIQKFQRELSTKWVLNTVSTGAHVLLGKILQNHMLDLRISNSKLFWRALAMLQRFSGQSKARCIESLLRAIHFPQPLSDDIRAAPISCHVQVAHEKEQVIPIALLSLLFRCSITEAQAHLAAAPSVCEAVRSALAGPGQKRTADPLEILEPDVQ
# Tyrosine-protein kinase Yes (Homo sapiens), sequence (P07947 whole entry, looked up): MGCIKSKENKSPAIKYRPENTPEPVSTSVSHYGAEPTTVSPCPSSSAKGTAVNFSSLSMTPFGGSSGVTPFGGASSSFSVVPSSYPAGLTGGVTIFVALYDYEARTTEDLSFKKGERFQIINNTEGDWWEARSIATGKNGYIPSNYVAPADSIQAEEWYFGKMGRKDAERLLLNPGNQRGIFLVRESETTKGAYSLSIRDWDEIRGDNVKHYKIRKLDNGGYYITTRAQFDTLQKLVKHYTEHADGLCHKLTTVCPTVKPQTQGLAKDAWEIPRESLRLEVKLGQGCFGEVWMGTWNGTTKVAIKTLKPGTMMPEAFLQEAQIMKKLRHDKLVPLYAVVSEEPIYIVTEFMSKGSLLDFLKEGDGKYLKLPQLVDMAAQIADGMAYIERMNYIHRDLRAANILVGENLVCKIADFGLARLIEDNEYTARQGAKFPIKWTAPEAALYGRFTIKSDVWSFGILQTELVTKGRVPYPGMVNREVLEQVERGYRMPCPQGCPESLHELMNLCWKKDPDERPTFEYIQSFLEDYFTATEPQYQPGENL
structure (smiles),measurement,setting,value
c1ccc2ccccc2c1,Potency,[1],inactive
same,outcome,[2],inactive
same,max response,[3],1.06% and 1.45%
NCCN,Potency,[1],inactive
same,outcome,[2],inactive
same,max response,[3],-3.91%
C=C1C(CCl)(CCl)C2(Cl)C(Cl)C(Cl)C1(Cl)C2(Cl)Cl (stereo unspecified),Potency,[1],66.8 µM (active)
C[C@H]1O[C@@H](O[C@H]2[C@@H](O)C[C@H](O[C@H]3[C@@H](O)C[C@H](O[C@H]4CC[C@@]5(C)[C@H](CC[C@@H]6[C@@H]5C[C@@H](O)[C@]5(C)[C@@H](C7=CC(=O)OC7)CC[C@]65O)C4)O[C@@H]3C)O[C@@H]2C)C[C@H](O)[C@@H]1O,Potency,[1],inactive
O=P(O)(O)O,Potency,[1],inactive
same,outcome,[2],inactive
same,max response,[3],-2%
CO,Potency,[1],inactive
same,outcome,[2],inactive
same,max response,[3],-2.74%
C/C=C/C=C/C(=O)O,Potency,[1],inactive
same,outcome,[2],inactive
same,max response,[3],-1.45%
CO[C@H]1C[C@@H]2CC[C@@H](C)[C@@](O)(O2)C(=O)C(=O)N2CCCC[C@H]2C(=O)O[C@H]([C@H](C)C[C@@H]2CC[C@@H](OC(=O)C(C)(CO)CO)[C@H](OC)C2)CC(=O)[C@H](C)/C=C(\C)[C@@H](O)[C@@H](OC)C(=O)[C@H](C)C[C@H](C)/C=C/C=C/C=C/1C,outcome,[4],inactive
same,outcome,[5],inactive
NC(N)=O,Potency,[1],inactive
same,outcome,[2],inactive
same,max response,[3],-1.96%
C[C@H](CCC(=O)O)[C@H]1CC[C@H]2[C@@H]3CC[C@@H]4C[C@H](O)CC[C@]4(C)[C@H]3C[C@H](O)[C@]12C,Potency,[1],inactive
same,outcome,[2],inactive
same,max response,[3],-10.6%
CO/N=C(/C(=O)N[C@@H]1C(=O)N2C(C(=O)O)=C(COC(N)=O)CS[C@H]12)c1ccco1,Potency,[1],inactive
same,outcome,[2],inactive
same,max response,[3],4.41%
ClC(Cl)Cl,Potency,[1],inactive
same,outcome,[2],inactive
same,max response,[3],-10.5%
CCCCC,Potency,[1],inactive
same,outcome,[2],inactive
same,max response,[3],-14.6%
CC[C@H]1OC(=O)[C@H](C)[C@@H](O[C@H]2C[C@@](C)(OC)[C@@H](O)[C@H](C)O2)[C@H](C)[C@@H](O[C@@H]2O[C@H](C)C[C@H](N(C)C)[C@H]2O)[C@](C)(O)C[C@@H](C)CN(C)[C@H](C)[C@@H](O)[C@]1(C)O,Potency,[1],inactive
same,outcome,[2],inactive
same,max response,[3],-20.4%
Nc1ncnc2c1ncn2[C@H]1CC[C@@H](CO)O1,Potency,[1],inactive
same,outcome,[2],inactive
same,max response,[3],-18.5% and 2.96%
CCCCO,Potency,[1],inactive
same,outcome,[2],inactive
same,max response,[3],-5.18% and -2.26%
OCl,Potency,[1],inactive
same,outcome,[2],inactive
same,max response,[3],-6.58%
Cc1ncc[nH]1,Potency,[1],inactive
same,outcome,[2],inactive
same,max response,[3],2.15%
C[C@H](CCC(=O)O)[C@H]1CC[C@H]2[C@@H]3[C@H](O)C[C@@H]4C[C@H](O)CC[C@]4(C)[C@H]3C[C@H](O)[C@]12C,Potency,[1],inactive
same,outcome,[2],inactive
same,max response,[3],1.94%
CCOC(C)OCC,Potency,[1],inactive
same,outcome,[2],inactive
same,max response,[3],-4.14%
Oc1ccc(/C=C/c2cc(O)cc(O)c2)cc1,outcome,[6],inactive
same,outcome,[7],inactive
same,outcome,[2],inactive
same,max response,[3],7.43% and -3.23%
same,outcome,[8],inactive
same,outcome,[9],inactive
same,outcome,[10],inactive
OCC(O)CO,Potency,[1],inactive
same,outcome,[2],inactive
same,max response,[3],-6.54% and -5.61%
Cc1ccc(S(=O)(=O)O)cc1C,Potency,[1],inactive
same,outcome,[2],inactive
same,max response,[3],12.7%
O=c1n(CC2CO2)c(=O)n(CC2CO2)c(=O)n1CC1CO1 (stereo unspecified),Potency,[1],59.6 µM (active) and 61.1 µM (active)
same,outcome,[2],inactive
same,max response,[3],-19.7% and -11.1%
CC(C)O,Potency,[1],inactive
same,outcome,[2],inactive
same,max response,[3],2%
COC(=O)c1ccccc1O,Potency,[1],inactive
same,outcome,[2],inactive
same,max response,[3],1.24% and 5.57%
CC1=CC(=O)NS(=O)(=O)O1,Potency,[1],inactive
same,outcome,[2],inactive
same,max response,[3],6.07% and 6.81%
CO[C@@H]1[C@H](OC(=O)/C=C/C=C/C=C/C=C/C(=O)O)CC[C@]2(CO2)[C@H]1[C@@]1(C)O[C@@H]1CC=C(C)C,max response,[3],8.65%
CCCCCCCCCCCCCCCCCC(=O)OC[C@@H](O)[C@H]1OC[C@H](O)[C@H]1O,Potency,[1],inactive
same,max response,[3],-0.0548%
Nc1ccc(N=Nc2ccccc2)c(N)n1,max response,[3],-11.4% and -26.2%
CN(CCO)CC(O)Cn1cnc2c1c(=O)n(C)c(=O)n2C (stereo unspecified) (tested in a mixture with another compound),Potency,[1],inactive
same,max response,[3],2.54%
C[Si](C)(C)O[Si](C)(C)C,Potency,[1],inactive
same,max response,[3],-6.75%
OB(O)O,Potency,[1],inactive
same,outcome,[2],inactive
same,max response,[3],-7.44% and 3.96%
NCCO/C=C/[C@H](N)C(=O)O,Potency,[1],inactive
same,max response,[3],6.58%
OCCOCCOCCO,Potency,[1],inactive
same,max response,[3],-9.26% and -13.2%
CC(C)(C)CC(C)(C)c1ccc(OCCO)cc1,Potency,[1],inactive
same,max response,[3],-18%
CC(C)CCCCCCc1ccc(O)cc1,Potency,[1],inactive
same,max response,[3],-6.03%
O.O.O.O.O.O.O.O=S(=O)([O-])[O-].[Co+2],Potency,[1],inactive
same,max response,[3],-4.91%
Cc1ccc(S(=O)(=O)NCl)cc1,Potency,[1],inactive
same,max response,[3],-0.456%
CC(C)[C@@H]1CC[C@@H](C)C[C@H]1O,Potency,[1],inactive
same,max response,[3],0.622%
Nc1nccs1,Potency,[1],inactive
same,max response,[3],-16.1%
CC(C)CCC[C@@H](C)[C@H]1CC[C@H]2[C@@H]3CC=C4C[C@@H](O)CC[C@]4(C)[C@H]3CC[C@]12C,Potency,[1],inactive
same,max response,[3],-4.46%
CCCCC(CC)COS(=O)(=O)O (stereo unspecified),Potency,[1],inactive
same,max response,[3],8.31%
OCc1ccccc1,Potency,[1],inactive
same,outcome,[2],inactive
same,max response,[3],-4.76%
C=C(C)C1CC=C(C)CC1 (stereo unspecified),Potency,[1],inactive
same,max response,[3],-0.676% and -5.86%
CC/C=C\C/C=C\C/C=C\CCCCCCCC(=O)O,outcome,[2],inactive
same,max response,[3],-3.01%
[O-][N+](=Nc1ccccc1)c1ccccc1,outcome,[2],inactive
same,max response,[3],-2.2%
Oc1cccc(O)c1O,Potency,[1],inactive
same,outcome,[2],inactive
same,max response,[3],-24.8%
N[C@@H](Cc1cc(I)c(Oc2ccc(O)c(I)c2)c(I)c1)C(=O)O,Potency,[1],inactive
same,max response,[3],-4.18%
OC[C@H]1O[C@@H]2O[C@H]3[C@H](O)[C@@H](O)[C@@H](O[C@H]4[C@H](O)[C@@H](O)[C@@H](O[C@H]5[C@H](O)[C@@H](O)[C@@H](O[C@H]6[C@H](O)[C@@H](O)[C@@H](O[C@H]7[C@H](O)[C@@H](O)[C@@H](O[C@H]1[C@H](O)[C@H]2O)O[C@@H]7CO)O[C@@H]6CO)O[C@@H]5CO)O[C@@H]4CO)O[C@@H]3CO,Potency,[1],inactive
same,outcome,[2],inactive
same,max response,[3],-2.78% and 5.87%
CC1=CCC2CC1C2(C)C (stereo unspecified),Potency,[1],inactive
same,outcome,[2],inactive
same,max response,[3],-2.11%
C=CC(C)(O)CC/C=C(\C)CCC=C(C)C (stereo unspecified),Potency,[1],inactive
same,max response,[3],1.82%
OC[C@H]1O[C@@](CO)(O[C@H]2O[C@H](CO)[C@@H](O)[C@H](O)[C@H]2O)[C@@H](O)[C@@H]1O,Potency,[1],inactive
same,max response,[3],-5.77%
O=C(OCc1ccccc1)c1ccc(O)cc1,max response,[3],-5.99%
